# Results published in PubChem BioAssay (Tox21).
# Values without a mark were called inactive. Inconclusive results are not listed. A call without a number means that no potency is given here. Active and inactive are the calls of the source. Unless noted, calls come from the whole dose curve; as a rule, active = well fitted curve in the direction sought with a large enough effect in the repeat runs; inconclusive = weak or mixed curves; inactive = no such curve, though single readings can be large; an effect the other way counts as inactive or inconclusive.
# Columns and labels:
# [1] = qHTS assay for small molecule agonists of the p53 signaling pathway (AID 651631; calls by dose curve; note: nearly all actives have a fitted effect of over 15% in size; note: potency is the fitted concentration of half-maximal effect)
# How it was run: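 HCT-116 cells carrying a stable p53 response element–beta-lactamase reporter were plated, rested 5 h at 37 °C, then exposed to compound in DMSO for 16 h at 37 °C; reporter activity was read as FRET substrate fluorescence after 2 h at room temperature.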
# [2] = qHTS assay for small molecules that induce genotoxicity in human embryonic kidney cells expressing luciferase-tagged ATAD5 (AID 651632); note: nearly all actives have a fitted effect of over 15% in size
# How it was run: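 Genotoxicity read-out via ATAD5-luciferase: HEK293T cells, 16 hr compound incubation at 37C, Amplite detection.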
# [3] = qHTS assay for small molecules that induce genotoxicity in human embryonic kidney cells expressing luciferase-tagged ATAD5 - cell viability (AID 651634; calls by dose curve; note: nearly all actives have a fitted effect of over 25% in size)
# How it was run: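 Live-cell protease activity (CellTiter-Fluor, fluorescence) indicates viability. HEK293T cells with luciferase-tagged ATAD5; 15.5 hr compound treatment at 37C.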
# [4] = qHTS assay for small molecule disruptors of the mitochondrial membrane potential - cell viability (AID 720634; calls by dose curve; note: nearly all actives have a fitted effect of over 20% in size; note: potency is the fitted concentration of half-maximal effect)
# How it was run: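 Human hepatoma HepG2 cells were treated for 1 hr with test chemicals, then given m-MPI dye and CellTiter-Glo. Cell viability reflects luminescence proportional to cellular ATP.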
# [5] = qHTS assay to test for compound auto fluorescence at 590 nm (red) in HepG2 cells (AID 720674)
# How it was run: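 We screened compounds on adherent HepG2 cells, incubating them for an hour at 37 C in 5% CO2 before reading emission at 590 nm under 540 nm excitation; values reflect equivalence to Rose Bengal sodium fluorescence.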
# [6] = qHTS assay to test for compound auto fluorescence at 535 nm (green) in HepG2 cells (AID 720675)
# [7] = qHTS assay to test for compound auto fluorescence at 460 nm (blue) in HEK293 cells (AID 720678)
# How it was run: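 After cell attachment (4-5 hr, 37C), compounds were pinned onto HEK293 monolayers in 10% dialyzed FBS medium. The blue channel (405/460 nm) was read following overnight culture. Equivalency was calculated against triamterene.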
# [8] = qHTS assay to test for compound auto fluorescence at 590 nm (red) in HEK293 cells (AID 720679)
# How it was run: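 Plates of HEK293 cells (10% dialyzed FBS) are treated with 23 nL compound or DMSO vehicle after a 4-5 hr attachment period, incubated overnight at 37C, and read for red fluorescence at 540/590nm.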
# [9] = qHTS assay to test for compound auto fluorescence at 535 nm (green) in HEK293 cells (AID 720680)
# [10] = qHTS assay to test for compound auto fluorescence at 460 nm (blue) in HEK293 cell free culture (AID 720681)
# How it was run: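 Blue fluorescence (Ex 405/Em 460 nm, triamterene-equivalent) was read immediately after pin transfer of compound or DMSO into medium (DMEM, 10% FBS) without cells.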
# [11] = qHTS assay to test for compound auto fluorescence at 535 nm (green) in HEK293 cell free culture (AID 720682)
# How it was run: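 Read-out: 485/535 nm fluorescence intensity, calibrated against fluorescein. Medium only (DMEM + 10% FBS, no cells); test compound or DMSO vehicle added by pintool before plate reading.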
# [12] = qHTS assay to test for compound auto fluorescence at 590 nm (red) in HEK293 cell free culture (AID 720683)
# How it was run: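 Red-channel autofluorescence of compounds in culture medium (DMEM, 10% FBS), no cells, measured at 540/590 nm. Rose Bengal sodium is the reference fluorophore for equivalence.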
# [13] = qHTS assay to test for compound auto fluorescence at 590 nm (red) in HepG2 cell free culture (AID 720684)
# How it was run: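 Steps: dispense MEM/10% FBS medium, no cells; pin compound or DMSO vehicle; read red channel, Ex/Em 540/590 nm. Output given as Rose Bengal sodium equivalents.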
# [14] = qHTS assay to test for compound auto fluorescence at 460 nm (blue) in HepG2 cell free culture (AID 720685)
# How it was run: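 Compound (23 nL) or DMSO pinned into cell-free MEM with 10% FBS; blue fluorescence read at 405/460 nm excitation/emission, expressed as auto-fluorescence equivalency to triamterene.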
# [15] = qHTS assay to test for compound auto fluorescence at 535 nm (green) in HepG2 cell free culture (AID 720686)
# [16] = qHTS assay to test for compound auto fluorescence at 460 nm (blue) in HepG2 cells (AID 720687)
# How it was run: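 Blue-channel autofluorescence (Ex/Em 405/460 nm, triamterene-equivalent) was measured after 1 hr compound exposure at 37 C, 5% CO2. Cells were HepG2, plated overnight at 37 C in MEM plus 10% FBS.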
# [17] = target: Glucocorticoid receptor (Homo sapiens) (UniProt P04150); assay: qHTS assay to identify small molecule agonists of the glucocorticoid receptor (GR) signaling pathway (AID 720691; active = well fitted activation curve with a large enough effect in the signal ratio in the repeat runs, not every such curve was filed as active; the % refers to the signal ratio)
# Sequence of Glucocorticoid receptor (Homo sapiens) (P04150 whole entry, looked up): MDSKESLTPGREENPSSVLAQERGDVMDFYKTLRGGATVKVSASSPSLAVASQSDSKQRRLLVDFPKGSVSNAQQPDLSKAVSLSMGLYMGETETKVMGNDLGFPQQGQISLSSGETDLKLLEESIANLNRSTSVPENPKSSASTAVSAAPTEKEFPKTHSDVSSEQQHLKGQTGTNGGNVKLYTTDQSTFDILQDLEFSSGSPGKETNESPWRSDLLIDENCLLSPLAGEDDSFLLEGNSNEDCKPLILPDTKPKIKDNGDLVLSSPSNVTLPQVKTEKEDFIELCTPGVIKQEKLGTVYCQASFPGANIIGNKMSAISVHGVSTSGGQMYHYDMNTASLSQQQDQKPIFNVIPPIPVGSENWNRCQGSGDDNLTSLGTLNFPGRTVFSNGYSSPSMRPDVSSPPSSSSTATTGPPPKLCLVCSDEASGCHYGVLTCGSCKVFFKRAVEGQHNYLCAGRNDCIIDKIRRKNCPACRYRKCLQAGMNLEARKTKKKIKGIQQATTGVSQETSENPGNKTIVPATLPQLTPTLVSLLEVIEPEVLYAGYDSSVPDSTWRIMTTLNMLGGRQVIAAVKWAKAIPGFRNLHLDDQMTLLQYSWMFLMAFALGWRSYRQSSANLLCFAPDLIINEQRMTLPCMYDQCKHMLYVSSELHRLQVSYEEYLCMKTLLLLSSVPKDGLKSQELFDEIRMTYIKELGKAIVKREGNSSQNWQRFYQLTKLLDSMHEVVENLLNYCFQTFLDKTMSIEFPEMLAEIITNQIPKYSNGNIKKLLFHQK
# How it was run: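 Beta-lactamase reporter activity, read as fluorescence intensity, was measured in GR-bla HeLa cells exposed to compounds for 18 h at 37 C and then loaded with LiveBLAzer B/G FRET substrate for 2 h at room temperature.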
# [18] = qHTS assay for small molecule agonists of the p53 signaling pathway - cell viability (AID 651633; calls by dose curve; note: nearly all actives have a fitted effect of over 30% in size; note: potency is the fitted concentration of half-maximal effect)
# How it was run: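 Viability counter-read: CellTiter-Glo luminescence (30 min, room temperature) in the same p53RE-bla plates. These plates had been exposed to compounds for 16 h at 37 C.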
# [19] = qHTS assay for small molecule disruptors of the mitochondrial membrane potential (AID 720635); note: potency is the fitted concentration of half-maximal effect
# How it was run: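 Mitochondrial membrane potential tracked with Mito-MPS dye, red aggregates (ex 540/em 590 nm) against green monomers (ex 490/em 535 nm). Compound treatment 1 hr at 37C, dye 30 min in HepG2.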
# [20] = target: Glucocorticoid receptor (Homo sapiens) (UniProt P04150); assay: qHTS assay to identify small molecule antagonists of the glucocorticoid receptor (GR) signaling pathway (AID 720692; active = well fitted inhibition curve with a large enough effect in the signal ratio in the repeat runs, not every such curve was filed as active; the % refers to the signal ratio)
# How it was run: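 Fluorescence from cleaved LiveBLAzer B/G FRET substrate reports GRE-driven beta-lactamase in HeLa cells; compounds are tested against 5 nM dexamethasone (final) over 18 h at 37 C, substrate incubation 2 h at room temperature.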
Structure (SMILES),Potency [1],Potency [2],Potency [3],Potency [4],outcome [5],outcome [6],outcome [7],outcome [8],outcome [9],outcome [10],outcome [11],outcome [12],outcome [13],outcome [14],outcome [15],outcome [16],outcome [17],Potency [18],Potency [19],Potency [20]
CN1C[C@H](CNC(=O)OCc2ccccc2)C[C@@H]2c3cccc4c3c(cn4C)C[C@H]21,inactive,inactive,inactive,inactive,inactive,inactive,inactive,inactive,inactive,inactive,inactive,inactive,inactive,inactive,inactive,inactive,inactive,–,–,–
CC(C)N(CCC(C(N)=O)(c1ccccc1)c1ccccn1)C(C)C (centres undefined),–,inactive,inactive,inactive,inactive,inactive,inactive,inactive,inactive,inactive,inactive,inactive,inactive,inactive,inactive,inactive,–,inactive,inactive,–
CCCCCC[N+](=O)[O-],inactive,–,–,inactive,inactive,inactive,inactive,inactive,inactive,–,inactive,inactive,inactive,inactive,inactive,inactive,inactive,inactive,–,inactive
CCC(Br)(CC)C(=O)NC(N)=O,inactive,–,–,inactive,inactive,inactive,inactive,–,inactive,inactive,inactive,–,inactive,inactive,inactive,inactive,–,inactive,–,–
CCC(C)(NC(=O)c1cc(Cl)c(C)c(Cl)c1)C(=O)CCl (centres undefined),27.5 µM (active),inactive,–,–,inactive,inactive,inactive,inactive,inactive,inactive,inactive,inactive,inactive,inactive,inactive,inactive,–,–,–,–
Cc1ccc(-c2c(Cl)nc(C#N)n2S(=O)(=O)N(C)C)cc1,15.3 µM (active),inactive,inactive,–,inactive,inactive,inactive,–,inactive,inactive,inactive,inactive,inactive,inactive,inactive,inactive,inactive,–,1.09 µM (active),–
CCCCNP(N)(N)=S,inactive,inactive,inactive,inactive,inactive,inactive,–,–,inactive,inactive,inactive,–,inactive,inactive,inactive,inactive,inactive,–,inactive,–
N#Cc1cc(I)c(O)c(I)c1,4.33 µM (active),inactive,–,4.33 µM (active),inactive,inactive,inactive,inactive,inactive,inactive,inactive,inactive,inactive,inactive,inactive,inactive,inactive,34.4 µM (active),–,–
CC1(C)[C@H](C=C(Cl)Cl)[C@@H]1C(=O)O[C@@H](C#N)c1cccc(Oc2ccccc2)c1,inactive,inactive,inactive,–,inactive,inactive,–,inactive,inactive,inactive,inactive,inactive,inactive,inactive,inactive,inactive,inactive,–,–,–
C=CC(=O)OC(C)(C)C,inactive,inactive,–,–,inactive,inactive,–,inactive,inactive,inactive,inactive,inactive,inactive,inactive,inactive,inactive,inactive,–,–,inactive
NCCCNCCCN,inactive,–,inactive,inactive,inactive,inactive,inactive,inactive,inactive,inactive,inactive,inactive,inactive,inactive,inactive,inactive,inactive,–,–,–
NNC(=O)c1cccnc1,inactive,inactive,inactive,inactive,inactive,inactive,–,–,inactive,–,inactive,inactive,inactive,inactive,inactive,inactive,inactive,–,–,–
O=C(O)COc1ccc(Cl)cc1,inactive,inactive,inactive,inactive,inactive,inactive,inactive,inactive,inactive,inactive,inactive,inactive,inactive,inactive,–,inactive,inactive,–,–,inactive
COc1ccc(-c2ccccc2)cc1NNC(=O)OC(C)C,inactive,inactive,–,inactive,inactive,inactive,inactive,inactive,inactive,inactive,inactive,inactive,inactive,inactive,inactive,inactive,inactive,–,56.8 µM (active),–
